Assay results published in PubChem BioAssay AID588689 (Southern Research Specialized Biocontainment Screening …, 2011).
The whole screen tested about 340,000 compounds, of which about 1,000 (0.29%) were called active. Cut-off read from the data, not from the text of the source: inconclusive = inhibition above about 29% without an active follow-up result; inactive = below that. Only a sample is shown. Results with a measured potency or affinity are listed apart.

Target: Genome polyprotein (Dengue virus type 2 (strain 16681-PDK53)) (UniProt P29991)
Sequence (P29991 whole entry, looked up): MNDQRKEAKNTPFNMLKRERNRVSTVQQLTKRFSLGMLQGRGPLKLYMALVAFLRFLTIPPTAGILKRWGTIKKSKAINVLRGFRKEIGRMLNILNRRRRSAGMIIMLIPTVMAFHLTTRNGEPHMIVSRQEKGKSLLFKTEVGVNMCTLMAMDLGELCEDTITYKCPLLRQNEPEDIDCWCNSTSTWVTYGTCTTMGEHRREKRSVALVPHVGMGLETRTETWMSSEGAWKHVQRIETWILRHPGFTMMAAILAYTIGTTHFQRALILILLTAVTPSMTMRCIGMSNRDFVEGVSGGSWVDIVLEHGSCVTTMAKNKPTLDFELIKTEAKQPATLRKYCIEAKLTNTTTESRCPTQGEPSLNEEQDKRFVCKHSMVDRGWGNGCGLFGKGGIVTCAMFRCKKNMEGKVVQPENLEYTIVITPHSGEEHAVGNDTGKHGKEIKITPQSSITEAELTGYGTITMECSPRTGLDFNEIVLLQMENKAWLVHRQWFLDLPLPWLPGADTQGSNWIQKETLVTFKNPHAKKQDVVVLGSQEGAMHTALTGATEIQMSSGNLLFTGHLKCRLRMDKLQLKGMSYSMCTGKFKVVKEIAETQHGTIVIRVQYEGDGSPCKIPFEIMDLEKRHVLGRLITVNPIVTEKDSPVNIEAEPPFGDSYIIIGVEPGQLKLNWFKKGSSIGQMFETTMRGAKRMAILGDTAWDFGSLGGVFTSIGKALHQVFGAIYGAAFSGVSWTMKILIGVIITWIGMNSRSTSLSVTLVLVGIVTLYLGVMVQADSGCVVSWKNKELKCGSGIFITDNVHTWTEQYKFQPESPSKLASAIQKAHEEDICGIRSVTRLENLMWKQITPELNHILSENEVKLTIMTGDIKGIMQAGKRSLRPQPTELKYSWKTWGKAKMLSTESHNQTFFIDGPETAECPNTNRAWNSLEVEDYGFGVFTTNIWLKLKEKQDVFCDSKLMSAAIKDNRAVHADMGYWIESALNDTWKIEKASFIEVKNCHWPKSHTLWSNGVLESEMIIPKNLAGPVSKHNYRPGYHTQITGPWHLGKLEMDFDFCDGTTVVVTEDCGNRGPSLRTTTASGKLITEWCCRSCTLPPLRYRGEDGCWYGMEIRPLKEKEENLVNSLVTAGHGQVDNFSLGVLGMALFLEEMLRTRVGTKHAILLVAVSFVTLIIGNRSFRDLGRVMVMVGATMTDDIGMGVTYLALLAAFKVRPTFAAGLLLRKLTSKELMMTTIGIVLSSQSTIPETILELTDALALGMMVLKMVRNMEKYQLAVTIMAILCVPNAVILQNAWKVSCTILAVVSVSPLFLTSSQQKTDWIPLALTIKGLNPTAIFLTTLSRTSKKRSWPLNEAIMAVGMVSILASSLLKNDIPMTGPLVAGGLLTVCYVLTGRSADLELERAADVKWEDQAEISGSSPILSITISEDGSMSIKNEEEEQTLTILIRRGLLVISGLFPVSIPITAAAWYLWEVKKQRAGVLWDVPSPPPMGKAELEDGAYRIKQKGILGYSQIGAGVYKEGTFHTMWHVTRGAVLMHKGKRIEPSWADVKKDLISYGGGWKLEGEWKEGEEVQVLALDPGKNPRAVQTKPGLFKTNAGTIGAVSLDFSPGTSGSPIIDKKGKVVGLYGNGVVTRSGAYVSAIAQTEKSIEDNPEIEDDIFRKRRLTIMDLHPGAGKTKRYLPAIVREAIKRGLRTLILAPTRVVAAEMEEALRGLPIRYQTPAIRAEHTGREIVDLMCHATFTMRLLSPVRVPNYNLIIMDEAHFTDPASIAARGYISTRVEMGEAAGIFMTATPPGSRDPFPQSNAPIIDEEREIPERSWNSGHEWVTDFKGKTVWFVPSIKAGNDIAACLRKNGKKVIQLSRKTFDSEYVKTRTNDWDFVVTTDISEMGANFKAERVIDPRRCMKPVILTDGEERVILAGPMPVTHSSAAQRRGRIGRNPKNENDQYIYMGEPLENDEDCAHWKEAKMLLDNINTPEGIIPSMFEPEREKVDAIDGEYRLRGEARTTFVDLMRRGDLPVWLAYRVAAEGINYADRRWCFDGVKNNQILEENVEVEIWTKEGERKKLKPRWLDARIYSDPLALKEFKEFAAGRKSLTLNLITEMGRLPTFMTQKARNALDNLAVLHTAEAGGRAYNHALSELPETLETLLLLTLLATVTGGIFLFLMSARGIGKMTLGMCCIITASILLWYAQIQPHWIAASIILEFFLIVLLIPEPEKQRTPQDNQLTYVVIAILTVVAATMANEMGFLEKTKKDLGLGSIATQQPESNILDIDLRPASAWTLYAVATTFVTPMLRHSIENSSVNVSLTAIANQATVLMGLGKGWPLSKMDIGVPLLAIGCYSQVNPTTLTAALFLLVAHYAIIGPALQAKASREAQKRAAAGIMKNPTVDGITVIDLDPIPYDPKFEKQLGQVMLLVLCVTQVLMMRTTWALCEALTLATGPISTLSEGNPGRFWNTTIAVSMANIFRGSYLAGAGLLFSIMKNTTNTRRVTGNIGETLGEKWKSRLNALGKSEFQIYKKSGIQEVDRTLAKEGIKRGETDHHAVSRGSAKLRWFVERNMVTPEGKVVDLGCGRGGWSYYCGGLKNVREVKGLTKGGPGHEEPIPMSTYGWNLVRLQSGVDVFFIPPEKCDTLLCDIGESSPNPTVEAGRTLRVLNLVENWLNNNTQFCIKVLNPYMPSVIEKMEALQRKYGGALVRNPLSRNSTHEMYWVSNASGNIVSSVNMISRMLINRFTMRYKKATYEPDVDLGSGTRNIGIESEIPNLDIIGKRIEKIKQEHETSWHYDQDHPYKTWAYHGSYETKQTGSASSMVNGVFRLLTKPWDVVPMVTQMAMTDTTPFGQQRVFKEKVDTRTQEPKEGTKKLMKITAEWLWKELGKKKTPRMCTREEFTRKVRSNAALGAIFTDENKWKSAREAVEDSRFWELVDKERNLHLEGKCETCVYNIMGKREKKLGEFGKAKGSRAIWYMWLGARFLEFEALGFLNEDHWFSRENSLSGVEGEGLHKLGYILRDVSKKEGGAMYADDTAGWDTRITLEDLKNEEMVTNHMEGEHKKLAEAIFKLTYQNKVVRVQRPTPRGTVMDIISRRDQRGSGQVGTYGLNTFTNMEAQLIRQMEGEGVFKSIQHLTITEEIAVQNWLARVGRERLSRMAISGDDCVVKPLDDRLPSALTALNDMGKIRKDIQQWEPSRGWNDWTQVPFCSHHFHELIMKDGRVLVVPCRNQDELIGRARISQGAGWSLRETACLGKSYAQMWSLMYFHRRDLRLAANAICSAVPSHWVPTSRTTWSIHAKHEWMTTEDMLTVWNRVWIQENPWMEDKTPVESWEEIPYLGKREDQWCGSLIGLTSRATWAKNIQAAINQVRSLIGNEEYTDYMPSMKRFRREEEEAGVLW
Assay: Dengue-2 NS5 methyltransferase inhibitors, primary screen, biochemical, confirmation dose response (AID 588689)
Details: Dengue-2 NS5 methyltransferase capping enzyme assay, at 25 µM, stronger effect = higher value
[1] = measured here: pilot screen replicate inhibition

SMILES | inhibition | inhibition [1]
Cc1ccc(/C=C/C2=NN(Cc3ccccc3Cl)C(=O)CC2)cc1 | -2.71% (inactive) | –
O=C(CCC1CCCC1)NCCS(=O)(=O)N1CCN(c2ccccc2)CC1 | -5.17% (inactive) | –
Cc1c(C(=O)OCC(=O)N2CC(=O)Nc3ccccc32)oc2ccc(Br)cc12 | -0.83% (inactive) | –
Cc1cccc(NC(=O)C(=O)NCC2CCCN2S(=O)(=O)c2cccs2)c1 (stereo unspecified) | 6.86% (inactive) | –
Cc1onc(-c2ccccc2)c1C(=O)OCC(=O)c1ccc[nH]1 | -1.1% (inactive) | –
COC(=O)NC1CSCC1OC(=O)CN1C(=O)c2ccccc2C1=O (stereo unspecified) | 1.83% (inactive) | –
NS(=O)(=O)c1ccc(NC(=O)COc2ccc(S(=O)(=O)N3CCCC3)cc2)cc1 | -0.81% (inactive) | –
O=C1NC(=O)N(c2ccccc2)C1=O | 0% (inactive) | –
O=C1N/C(=C/c2ccc(Br)s2)C(=O)N1c1ccccc1 | -5.43% (inactive) | –
Cc1ccc(-n2nnnc2CS(=O)(=O)c2ccccc2)c(C)c1 | -5.86% (inactive) | –
C=CCc1ccccc1OCC(=O)OCCNC(=O)c1cccnc1 | 3.9% (inactive) | –
CSc1ccc(CNc2ccc(C)cc2)cc1 | 2.76% (inactive) | –
Cc1ccc(NCc2ccccc2)cc1 | -5.19% (inactive) | –
COc1ccc(OC)c(N=c2oc3c(OC)cccc3cc2C(=O)NCc2ccco2)c1 | -9.6% (inactive) | -5.77%
COc1ccccc1N=c1oc2c(OC)cccc2cc1C(=O)NCc1ccco1 | 12.3% (inactive) | 6.37%
O=c1oc2ccccc2c(O)c1C=Nc1cccnc1 | -5.19% (inactive) | –
CN(C)c1cc(Nc2cccc(O)c2)c([N+](=O)[O-])c2nonc12 | 6.85% (inactive) | –
Nc1cc(Nc2ccccc2)c2nonc2c1[N+](=O)[O-] | -1.31% (inactive) | –
CC(=O)Nc1ccc(Nc2cc(N(C)C)c3nonc3c2[N+](=O)[O-])cc1 | -5.29% (inactive) | –
COc1cccc(Nc2cc(N3CCOCC3)c3nonc3c2[N+](=O)[O-])c1 | 2.01% (inactive) | –
CN(C)c1cc(Nc2ccc(O)cc2)c([N+](=O)[O-])c2nonc12 | -10.7% (inactive) | –
O=[N+]([O-])c1c(Nc2ccc(O)cc2)cc(N2CCOCC2)c2nonc12 | 9.17% (inactive) | –
CC(=O)Nc1ccc(Nc2cc(N3CCOCC3)c3nonc3c2[N+](=O)[O-])cc1 | -6.25% (inactive) | –
O=[N+]([O-])c1ccc(Nc2ccccn2)c([N+](=O)[O-])c1 | -9.54% (inactive) | –

SMILES | inhibition | inhibition [1]
Cc1ccc(-c2cc(C(=O)N3CCOCC3)c3cc(C)ccc3n2)cc1 | -1.58% (inactive) | –
O=C1CS/C(=C\S(=O)(=O)c2ccc(Cl)cc2)N1 | -10.6% (inactive) | –
CCC(=O)N1c2ccccc2-c2nnc(SC)nc2OC1c1ccc(N(C)C)cc1 (stereo unspecified) | -7.25% (inactive) | –
Cc1cnn(C(=O)c2cc(-c3ccccn3)nc3ccc(Cl)cc23)c1 | 8.88% (inactive) | –
CCOC(=O)NC1(C(F)(F)F)NC(=O)N(C2CCCCC2)C1=O (stereo unspecified) | -2.12% (inactive) | –
COc1ccc(CCNC(=O)CSc2nc(=O)n3cc(C)ccc3n2)cc1OC | 3.6% (inactive) | –
CCCCn1c(SCC(=O)NNC(=O)c2ccccc2)n[nH]c1=O | 3.69% (inactive) | –
Cc1nnc(SCC(=O)Nc2nc3ccccc3s2)n(N)c1=O | -2.58% (inactive) | –
O=C(O)c1cccc(Nc2ccc([N+](=O)[O-])c3nonc23)c1 | 1.29% (inactive) | –
O=C(O)c1cccc(Nc2ccc3nonc3c2[N+](=O)[O-])c1 | 1.54% (inactive) | –
O=[N+]([O-])c1c(Nc2ccccc2O)ccc2nonc12 | 6.25% (inactive) | –
O=C(O)c1ccc(Nc2ccc([N+](=O)[O-])c3nonc23)cc1 | -1.54% (inactive) | –
CCNc1cc(Nc2c(C)n(C)n(-c3ccccc3)c2=O)c([N+](=O)[O-])c2nonc12 | 6.99% (inactive) | –
Cc1c(Nc2cc(N3CCCCCC3)c3nonc3c2[N+](=O)[O-])c(=O)n(-c2ccccc2)n1C | -6.93% (inactive) | –
O=[N+]([O-])c1c(Nc2ccccc2O)cc(N2CCOCC2)c2nonc12 | 6.36% (inactive) | –
O=C(O)c1ccc(Nc2ccc3nonc3c2[N+](=O)[O-])cc1 | -2.31% (inactive) | –
O=C(COC(=O)/C=C/c1cccc(Br)c1)NCc1cccs1 | -4.41% (inactive) | –
COCCCNC(=O)Cn1cnc(C(=O)Nc2ccc(C)c(C)c2)n1 | -3.97% (inactive) | 0.615%
COc1cccc(Nc2nc(N)nc(-c3oc4ccccc4c3C)n2)c1 | -4.01% (inactive) | –
Cc1ccc(NS(=O)(=O)c2ccc(OCC(=O)NCC3CCCO3)cc2)cc1 (stereo unspecified) | 2.96% (inactive) | –
O=S(=O)(Nc1ccc2c(c1)nc1n2CCOC1)c1ccc(Cl)cc1 | -6.15% (inactive) | –
COc1cccc(/C=N/N2CCOCC2)c1O | -2.67% (inactive) | –
COc1ccc(O)c(/C=N/N2CCOCC2)c1 | -4.77% (inactive) | –
COc1ccc(C=C2NC(=O)NC2=O)cc1O | 5.71% (inactive) | –

SMILES | inhibition | inhibition [1]
COc1ccc(NC(=S)N(CCC(C)C)C(C)c2ccncc2)cc1 (stereo unspecified) | 0.57% (inactive) | –
CCOC(=O)c1ccc(OCc2nc(-c3cccs3)no2)cc1 | -0.7% (inactive) | –
CN(C)S(=O)(=O)c1cccc(NC(=O)CO/N=C(\N)c2ccccc2)c1 | 2.16% (inactive) | –
CCN1C(=O)/C(=C\c2cn(-c3ccccc3)nc2-c2cccnc2)SC1=S | 2.99% (inactive) | –
CN(C)S(=O)(=O)c1cccc(-c2nn(-c3ccccc3)cc2/C=C2\SC(=S)NC2=O)c1 | -16% (inactive) | –
CC1CCN(C2=NC(=O)/C(=C/c3cn(-c4ccccc4)nc3-c3cccc(S(=O)(=O)N(C)C)c3)S2)CC1 | -0.56% (inactive) | –
COc1ccc(-c2nn(-c3ccccc3)cc2/C=C2/SC(=S)N(CCC(=O)O)C2=O)cc1 | 11.8% (inactive) | –
CCC(=O)Nc1ccc2ccccc2c1 | -7.67% (inactive) | –
CCC(=O)Nc1ccc2c(c1)ncn2C | -8.57% (inactive) | –
O=c1[nH]nc(-c2ccc(F)cc2)cc1Cc1ccccc1 | -7.66% (inactive) | –
COc1ccc(NC(=O)/C(C#N)=C\c2ccc(OCc3ccc(C(=O)O)cc3)c(OC)c2)cc1 | -8.98% (inactive) | –
N#C/C(=C\c1ccccc1OCc1ccc(C(=O)O)cc1)C(=O)Nc1ccc(O)cc1 | 27% (inactive) | –
O=C(NCCCN1CCOCC1)c1ccc(S(=O)(=O)Nc2ccccc2)cc1 | -4.34% (inactive) | –
Cc1ccc(NC(=O)Nc2cc(C)on2)cc1 | -0.74% (inactive) | –
CCNc1nc(SC(C(C)=O)C(C)=O)nc(N(C)C)n1 | -1.07% (inactive) | –
COc1ccc([N+](=O)[O-])cc1NCC(=O)Nc1cccc(S(=O)(=O)N2CCCC2)c1 | -0.72% (inactive) | –
O=C1C(c2c(O)[nH]c3ccccc23)=Nc2ccccc21 | -46.9% (inactive) | –
O=C1C(c2ccncc2)=C(O)c2ccccc21 | 2.03% (inactive) | –
Clc1ccc(-c2nsc(N3CCOCC3)n2)c(Cl)c1 | -8.96% (inactive) | –
Cc1cc(C)c(NC(=O)CNC(=O)COC(=O)/C=C/c2cccs2)c(C)c1 | -7.3% (inactive) | –
CCc1nnc(NS(=O)(=O)c2ccc(NC(=O)/C=C/c3ccc(F)cc3)cc2)s1 | 3.59% (inactive) | –
CCc1nnc(NS(=O)(=O)c2ccc(NC(=S)NC(=O)/C=C/c3ccc([N+](=O)[O-])cc3)cc2)s1 | 9.83% (inactive) | –
CCc1nnc(NS(=O)(=O)c2ccc(NC(=S)NC(=O)/C=C/c3ccc(OC)cc3)cc2)s1 | -1.6% (inactive) | –
CCc1nnc(NS(=O)(=O)c2ccc(NC(=S)NC(=O)/C=C/c3ccccc3)cc2)s1 | 8.99% (inactive) | –

SMILES | inhibition | inhibition [1]
CC(C)NC1(C#N)CCN(Cc2ccccc2)CC1 | 0% (inactive) | –
CCOc1ccc(Nc2nc(C)cc(C)c2C#N)cc1 | 0% (inactive) | –
COC(=O)c1sc(N)c(C(=O)OC)c1COC(=O)CNS(=O)(=O)c1cccc(C#N)c1 | -1.45% (inactive) | –
COC(=O)c1cc(C)c(C)cc1NC1OC(CO)C(O)C1O (stereo unspecified) | -9.68% (inactive) | –
C[C@H](CO)N1C[C@H](C)[C@@H](CN(C)C(=O)c2cnccn2)Oc2cc(C#CCC3CCCC3)ccc2S1(=O)=O | -16.2% (inactive) | –
O=C(NCc1ccccc1)N1CCC(CO)(CCc2ccccc2)CC1 | 5.32% (inactive) | –
CC(C)C1Nc2ccc(S(N)(=O)=O)cc2C2C=CCC21 (stereo unspecified) | 16% (inactive) | –
O=C(O)C1Nc2c(Cl)cc(Cl)c(Cl)c2C2C=CCC12 (stereo unspecified) | 8.87% (inactive) | –
CCOC(=O)N1CCC(NC(=O)CCS(=O)(=O)c2ccc3c(c2)CCN3C(C)=O)CC1 | 0% (inactive) | –
CCOC(=O)/C=C(\C)Sc1cc(=O)oc2ccccc12 | -12.1% (inactive) | –
CCOC(=O)c1c(C)oc2c1cc(O)c1ccccc12 | 18.5% (inactive) | –
O=C(O)COc1ccc(/C=C/C(=O)c2ccc3ccccc3c2)cc1 | 21.6% (inactive) | –
CCOc1ccc(/C=C/C(=O)c2ccccc2)cc1 | -8.48% (inactive) | –
CCOC(=O)c1[nH]nc2c1C(=O)N(Cc1ccccc1)C2=O | -0.68% (inactive) | –
CCCCNC(=O)c1sc2ncnc(N3CCc4ccccc4C3)c2c1C | -8.03% (inactive) | –
Cc1cccc(NC(=S)N(Cc2ccc(Cl)cc2)Cc2ccc(C(=O)O)cc2)c1 | -0.79% (inactive) | –
Cc1cc(C)cc(NC(=S)N(Cc2ccc(Br)cc2)Cc2ccc(C(=O)O)cc2)c1 | -6.24% (inactive) | –
CC1CCCN(C(=O)CCNC(=O)Cn2cnc3ccccc3c2=O)C1 (stereo unspecified) | -2.67% (inactive) | –
COc1ccc(S(=O)(=O)Oc2ccc3ccccc3c2)cc1 | 0.73% (inactive) | –
NS(=O)(=O)c1ccc(Sc2ccc3ccccc3c2)nc1 | -5.01% (inactive) | –
COC(=O)c1ccc(NC(=O)C(=O)N2CCN(C(=S)Nc3cccc(C)c3C)CC2)cc1 | -4.36% (inactive) | –
